In PubChem BioAssay (NCATS):
Inconclusive results are not listed. A call without a number means that no potency is given here. The source made the active and inactive calls. The call rests on the fitted dose curve; tested in HEK293 reporter line.

Assay: qHTS for Inhibitors of the Functional Ribonucleoprotein Complex (vRNP) of Lassa (LASV) Arenavirus: Viability assay - alamar blue signal for LASV Primary Screen (AID 1347083); further: nearly all actives have a fitted effect of over 80% in size
Details: cell viability, alamar blue fluorescence (LASV minigenome counter-screen); series mostly up to 57.5 µM
Potency means the concentration at half of the fitted maximal effect.

Question: With `O=C(O)CNC(=O)CNC(=O)CNC(=O)CSC(=O)c1ccccc1` as the compound, how does the Potency read?
Answer: Its Potency is “inactive”.

Question: With `COc1cc2c(cc1OC)C(=O)CC2` as the compound, how does the Potency read?
Answer: The Potency was “inactive”.

Question: Which Potency does the source give for `CS(=O)(=O)Nc1ccc([N+](=O)[O-])cc1Oc1ccccc1` here?
Answer: Its Potency is “inactive”.

Question: With `OCCCc1ccccc1` as the compound, how does the Potency read?
Answer: Its Potency is “inactive”.

Question: With `CN(C)CC/C=C1/c2ccccc2COc2ccc(CC(=O)O)cc21` as the compound, how does the Potency read?
Answer: Its Potency is “inactive”.

Question: With `COc1ccccc1O` as the compound, how does the Potency read?
Answer: Its Potency is “inactive”.

Question: For `Nc1ccc(S(=O)(=O)Nc2ccccc2)cc1`, which Potency is on record?
Answer: The Potency was “inactive”.

Question: With `Cn1cncc1[C@@](N)(c1ccc(Cl)cc1)c1ccc2c(c1)c(-c1cccc(Cl)c1)cc(=O)n2C` as the compound, how does the Potency read?
Answer: Its Potency is 4320 nM (active).

Question: For `NC(=O)Nc1cc(-c2cccc(F)c2)sc1C(=O)N[C@H]1CCCNC1`, which Potency is on record?
Answer: Its Potency is 306 nM (active).

Question: For `O=C1C(CCC(O)c2ccc(F)cc2)C(c2ccc(O)cc2)N1c1ccc(F)cc1` (stereo unspecified), which Potency is on record?
Answer: Its Potency is “inactive”.

Question: With `COc1nc(C)cnc1NS(=O)(=O)c1cccnc1-c1ccc(-c2nnco2)cc1` as the compound, how does the Potency read?
Answer: The Potency was “inactive”.
